# High-throughput results as filed in PubChem.
# HT1080NT lethal = kills 2HG-producing HT-1080-NT fibrosarcoma cells. HT-1080-NT fibrosarcoma viability, CellTiter-Glo ATP luminescence, 48 h. Potency, µM (titrated, usually from 46.1 µM), hits mostly cytotoxic. hit rate 1.6% among 360,000;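 note: NT is the 2HG producing partner of a matched IDH1 knockdown line; nearly all actives have a fitted effect of over 55% in size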
#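 HT-1080-NT; 750 cells/well; 5% FBS RPMI; 48 h compound, 37 degrees C; CellTiter-Glo luminescence; curve fitting and curve-class assignment.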
# 12-LOX inh = ALOX12 (human) lipoxygenase inhibition; P18054; purified 12hLO, xylenol orange hydroperoxide absorbance; Potency, µM (series often up to 108 µM), actives largely listed as inhibitors; hit rate 1.1% among 580,000
# Target sequence (P18054 whole entry, looked up): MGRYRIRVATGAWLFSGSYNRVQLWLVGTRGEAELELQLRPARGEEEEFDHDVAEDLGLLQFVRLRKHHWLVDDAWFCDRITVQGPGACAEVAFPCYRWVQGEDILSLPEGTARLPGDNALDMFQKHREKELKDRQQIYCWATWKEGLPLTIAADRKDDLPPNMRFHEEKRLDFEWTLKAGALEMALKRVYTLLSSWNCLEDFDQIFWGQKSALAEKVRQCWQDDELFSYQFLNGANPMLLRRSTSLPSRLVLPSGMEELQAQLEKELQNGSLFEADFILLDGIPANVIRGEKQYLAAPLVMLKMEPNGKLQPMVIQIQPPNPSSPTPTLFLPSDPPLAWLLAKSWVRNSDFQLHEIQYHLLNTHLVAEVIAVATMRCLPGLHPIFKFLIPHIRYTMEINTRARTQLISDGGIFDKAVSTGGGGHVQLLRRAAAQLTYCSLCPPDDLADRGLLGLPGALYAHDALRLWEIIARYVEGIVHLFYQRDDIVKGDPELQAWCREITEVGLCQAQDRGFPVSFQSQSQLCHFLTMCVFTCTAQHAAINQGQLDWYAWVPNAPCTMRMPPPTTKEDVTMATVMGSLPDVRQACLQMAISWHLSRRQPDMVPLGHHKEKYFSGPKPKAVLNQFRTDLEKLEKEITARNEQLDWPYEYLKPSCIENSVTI
#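 Purified human 12hLO at 150 nM in 25 mM Hepes, 0.01% Triton X-100, pH 7.0, preincubated 15 min at room temperature with compound. Reaction started with 40 uM arachidonic acid, 30 min at room temperature. Hydroperoxide measured by Fe-xylenol orange, 573/405 nm absorbance ratio.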
# HT1080 IDH1KD tx = kills HT-1080 cells with IDH1 knockdown. HT-1080 IDH1 knockdown viability, ATP luminescence, 48 h. Potency, µM (highest dose often 46.1 µM), actives largely listed as cytotoxic. hit rate 2% among 360,000. AID 686971
#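 Luminescent ATP read-out (CellTiter-Glo, 10 min at room temperature) after 48 h compound exposure at 37 °C gave viability of IDH1-knockdown HT-1080 cells. Activity was normalised to DMSO and cell-free wells, then fitted as concentration-response curves.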
# IL1B secr inh = inflammasome signaling inhibition, IL-1 beta readout. hit rate 4.7% among 360,000. activity change, % at 57.5 µM. THP-1 LPS/ATP IL-1B secretion, AlphaLISA, 16 h; active compounds read low. AID 743279; in the data active = activity change below about -50%; inconclusive = mostly about -30% to -49%
#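 Secreted IL-1B measured by AlphaLISA bead assay after 16 h compound exposure of THP-1 cells; compounds (final up to 57.5 uM) added 1 h before LPS (250 ng/mL) and ATP (1.25 mM) stimulation; lower signal means less secretion.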
# TDP1 cell noCPT = qHTS for Inhibitors of human tyrosyl-DNA phosphodiesterase 1 (TDP1): qHTS in cells in absence of CPT. Potency, µM (titrated, usually from 46.2 µM), usual class: inhibitors. DT40 Tdp1-/- hTDP1 cells, no CPT, ATP luminescence, 48 h. hit rate 15% among 420,000; note: nearly all actives have a fitted effect of over 55% in size
#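 Luminescent ATP content (CellTiter-Glo) served as the growth readout. Knockout chicken DT40 cells expressing human TDP1 were exposed to compounds without camptothecin for a minimum 48 hr at 37 °C.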
# DT40 TDP1 CPT = growth inhibition of DT40 Tdp1-/-;hTDP1 cells with camptothecin (screen for TDP1 inhibitors); chicken DT40 Tdp1-/-;hTDP1 cells + 20 nM CPT, ATP luminescence, 48 h; AID 686979; Potency, µM (highest dose often 46.2 µM), actives largely listed as inhibitors; hit rate 12% among 420,000; note: nearly all actives have a fitted effect of over 55% in size
#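 Chicken DT40 Tdp1-/- cells complemented with human TDP1, 400 cells/well, exposed to compounds plus 20 nM camptothecin for at least 48 h at 37 C; viability read as ATP content by CellTiter-Glo luminescence.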
# A number is an active result; – = inactive; ? = inconclusive; · = no result shown; [ ] = remark or other dose. Shown is part of a subset that was picked to be rich in hits. Unless noted, calls come from the whole dose curve; as a rule, active = well fitted curve in the direction sought with a large enough effect; inconclusive = small, poorly fitted or top-dose-only effect, or another doubt; inactive = no such curve, though single readings can be large; an effect the other way counts as inactive or inconclusive.
SMILES,HT1080NT lethal,12-LOX inh,HT1080 IDH1KD tx,IL1B secr inh,TDP1 cell noCPT,DT40 TDP1 CPT
CCC(CC)C1C(C#N)=C(N)Oc2n[nH]c(-c3ccccc3)c21 (configuration not stated),?,–,–[9.24 µM],–,25.9µM,?
CCC(=O)N1CCc2cc(CNS(=O)(=O)c3ccc(NC(=O)CC(C)C)cc3)ccc21,·,–,·,·,18µM,21µM
O=C(CCNC(=O)N1CC(=O)Nc2ccccc21)NCc1ccccc1Cl,–,–,–,–,13µM,?
O=C(Nc1cccc(S(=O)(=O)C(F)F)c1)c1ccc(S(=O)(=O)N2CCCCC2)cc1,?,–,?,-62,?,?
CN(C)c1ccc(-c2ccnc3c2CC(C)(C(=O)NCc2cccc(Cl)c2)O3)cc1 (configuration not stated),?,?,?,?,21µM,23µM
O=C(Nc1ccccc1N1CCCC1)C1=COCCO1,–[9.24 µM],–,–,–,–,–
O=C1CC2CCCC(C1)N2C(=O)c1ccncc1,·,–,·,·,·,·
O=C(NCCc1ccccc1)Nc1ccc2c(c1)OCO2,–,–,–,–,–,–
O=C1c2ccccc2[C@@H]2Cc3csc[n+]3[C@H]12,–,–,–,?,5.2µM,3.7µM
C=CCn1c(=O)c2ccccc2n2c(SCc3nc4ccccc4s3)nnc12,–,–,–,–,16µM,?
COc1cccc(CNC(=O)CCn2nc(-c3ccccc3OC)c3c(C)cc(C)nc32)c1,·,–,·,·,·,·
O=C(CCc1nnc2ccc(NCc3ccc(Cl)cc3)nn12)NCc1ccc(Cl)cc1,·,–,·,·,·,·
CC(=O)N1c2ccccc2C(=O)C1N(C)c1ccc(C)cc1 (configuration not stated),–,–,–,–,?,–
COc1ccc(OC)c(NC(=O)CN2C(=O)CC(C)Sc3ccccc32)c1 (configuration not stated),·,–,·,·,·,·
CCCNc1c(NC(=O)c2ccccc2C)c(=O)oc2ccccc12,·,–,·,·,·,·
CCn1c(=O)c(C(=O)Nc2ncccc2C)c(O)c2ccccc21,–,–,–,–,2.6µM,2.3µM
COc1cc(-c2nc(C3CC(=O)N(c4ccc(C)cc4)C3)no2)cc(OC)c1OC (configuration not stated),·,–,·,·,·,·
COc1ccc(-c2noc(C(=O)N3CCC3)c2[C@H](C)O)cc1,·,–,·,·,·,·
COc1ccc(/C=C/C(=O)c2cc(C(=O)/C=C/c3ccc(OC)cc3)c(O)cc2O)cc1,–,·,–,·,11.2µM,?
CC1(C)CC2(OC2c2ccccc2[N+](=O)[O-])C(=O)c2ccccc21 (configuration not stated),–,–,–,–,18µM,16µM
CC(=O)NC(C)C(=O)Nc1ccc(SC2CCCC2)cc1 (configuration not stated),·,–,·,·,·,·
COc1cc(NC(=O)c2cc(-c3cccs3)on2)cc(OC)c1OC,–,–,–,–,16µM,21µM
O=C(Nc1c(C(=O)N2CCN(c3ccccc3)CC2)oc2ccccc12)c1ccco1,·,–,·,·,?,?
O=C(Nc1ccccc1)N1CCC(N2CCCNC2=O)CC1,·,–,·,·,·,·
CN(CCc1ccccc1)C(=O)c1ccc(NC(=O)Cc2cccc(NC(=O)C3CCN(C(=O)C4CCCC4)CC3)c2)cc1,–,–,–,–,9.2µM,?
SMILES,HT1080NT lethal,12-LOX inh,HT1080 IDH1KD tx,IL1B secr inh,TDP1 cell noCPT,DT40 TDP1 CPT
CN(Cc1ccc(F)cc1)C(=O)c1cccc(S(=O)(=O)N2CCN(c3ccc(F)cc3)CC2)c1,?,?,–,-57.8,14.6µM,16.4µM
COc1cccc(-n2cc(C(=O)NCCc3cccc(C)c3)c3ccccc3c2=O)c1,·,–,·,·,18.4µM,?
COc1ccc(S(=O)(=O)Oc2ccc3c(c2)O/C(=C\c2ccc(OC)c(OC)c2)C3=O)cc1,·,–,·,·,·,·
N#Cc1c(N)n[nH]c1CCCNC(=O)NC1CCCc2ccccc21 (configuration not stated),·,–,·,·,·,·
CCOc1ccc(CN2CCN(c3ncnc4sccc34)CC2)cc1,·,–,·,·,·,·
COc1cc(OC)nc(NCc2cccnc2N2CCN(C(C)=O)CC2)n1,·,–,·,·,·,·
CCOC(=O)N1CCN(C(=O)CN(Cc2ccc(Cl)cc2)S(=O)(=O)c2ccccc2)CC1,–,–,–,–,21µM,?
Cc1cc(C)nc(NC(N)=NCCc2ccccc2)n1,10µM,–,23µM,-95,2.9µM,2.6µM
Cc1nn(Cc2ccc(Cl)cc2)c(C)c1NC(=O)c1cc(C(C)C)on1,?,–,–,–,15µM,21µM
Clc1ccccc1-c1ccc2ncnc(NCc3cccs3)c2c1,·,–,·,·,·,·
COc1ccc(Cn2c(=O)cc(N)n(-c3ccccc3C)c2=O)cc1,21µM,–,16µM,·,?,?
CC(C)CCNC(=O)c1cc(-c2ccc(Br)s2)nc2ccccc12,·,–,·,·,?,15µM
Cc1c(-c2cccc(NC(=O)c3ccc(F)c(F)c3)c2)nc2ncccn12,·,–,·,·,13µM,?
Cc1ccccc1-n1nc(C)c(CCC(=O)NCC2CCCO2)c1Oc1ccccc1F (configuration not stated),·,–,·,·,·,·
O=C1Nc2ccccc2/C1=C/c1ccccc1F,?,–,–,–,23.1µM,?
CCN(CC)c1ccc2c(c1)C(=O)N(C)C2=O,–,–,–,–,–,?
CCOc1ccccc1CNC(=O)c1ccc2c(c1)N(CC)CCS2,–,–,–,–,9.2µM,15µM
CN1/C(=C/C(=O)C2CC2)C(C)(C)c2ccccc21,–,?,–,–,23µM,?
CCCCn1c(-c2sccc2C)n[nH]c1=S,–,40µM,–,–,?,–
NCCCOCC(F)(F)F,·,–,·,·,·,·
CCC(C)C(=O)Nc1cc(OC)c(OC)cc1C(=O)O (configuration not stated),–,?,–,–,–,–
COc1cc(-c2cnc3c(NC(C)=O)cc(-c4cccc(C(=O)NCCO)c4)cn23)cc(OC)c1OC,–,?,–,–,10.3µM,16.4µM
CCC(C)NC(=O)C1COC2(CCN(C(=O)c3ccc(F)cc3)CC2)N1C(=O)c1ccc(C)cc1 (configuration not stated),·,–,·,·,·,·
COc1ccc(OC)c(NC(=O)CSc2ccc(-c3ccco3)nn2)c1,–,?,–,–,?,?
COc1ccc(OCC(=O)NC(c2ccccc2)c2cccs2)cc1 (configuration not stated),·,–,·,·,·,·
CCc1nc(NCc2ccccn2)c2oc3ccccc3c2n1,–,?,–,-68,15µM,15µM
